# Unmarked numbers belong to inactive results. Results filed as inconclusive are left out. The source made the active and inactive calls. Unless noted, the call rests on the fitted dose curve; in most records, active means well fitted curve in either direction with a large enough effect (not every such curve was filed as active); inconclusive means small, poorly fitted or top-dose-only effect, or another doubt; inactive means flat fitted curve, though single readings scatter.
# Legend:
# [1] = tested on: HIV-1 nucleocapsid protein NCp7 (binding to TG oligonucleotide); test: HIV Nucleocapsid (AID 346; call rule not given here;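 further: potency means the concentration at half of the fitted maximal effect; potency is for inhibitors that block NC binding and lower polarization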); details: HIV-1 NC / fluorescein-TGTGTGTG probe, fluorescence polarization
# How it was run: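 10 nM TG4xF probe with 100 nM nucleocapsid protein in high-salt Hepes pH 7.5 (250mM NaCl) containing 1uM ZnCl2 and reducing agents. Compound inhibition of binding was read as fluorescein polarization after 1 hr at room temperature.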
# [2] = biological target: Lysosomal acid glucosylceramidase (Homo sapiens) (UniProt P04062); test: Glucocerebrosidase-p2 (AID 348; in the data active means potency below about 10 µM; further: potency means the concentration at half of the fitted maximal effect); details: purified GBA, blue fluorogenic substrate, 40 min
# How it was run: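 Compounds titrated from 0.6 nM upwards against 0.2 nM enzyme in pH 5.9 citric acid/KH2PO4, taurocholate, tween-20; blue fluorogenic substrate 80 uM, 40 min room temperature, stopped and read Ex 365/Em 440 for AC50.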
# [3] = AP1 Signaling Pathway (AID 357); details: ME-180 AP-1-bla reporter, EGF-induced, beta-lactamase ratio, 5 h; at 7.69 µM (top of the series) unless noted;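 further: ME-180 reporter cells stimulated with EGF at its EC50 level; on the % scale 0 is the no-effect control and ±100 the full control effect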
# How it was run: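 Cells are seeded overnight, exposed to compound titrations and an EC50 level of EGF for 5 hours at 37 °C, then loaded with CCF4 dye for 2.5 hours. Beta-lactamase activity under the AP-1 element is read as a blue/green ratio.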
# [4] = biological target: Cytochrome P450 1A2 (Homo sapiens) (UniProt P05177); test: p450-cyp1a2 (AID 410; calls by dose curve; further: potency means the concentration at half of the fitted maximal effect;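 on activity change, negative = inhibition: -100% = full effect of reference inhibitor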); details: recombinant CYP1A2, luciferin-ME demethylation, luminescence; series mostly up to 11.4 µM
# How it was run: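 20nM CYP1A2 with 100uM Luciferin-ME (at Km) in 100mM KPO4; compound preincubated 10 min, NADPH regeneration added, 60 min at room temperature. Luciferin quantified by luminescence after detection reagent; normalized to 57 uM furafylline.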
# [5] = NFAT Signaling Pathway (AID 444); details: Jurkat NFAT-bla M1, carbachol, beta-lactamase ratio, 5 h; at 7.69 µM (top of the series) unless noted;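 further: carbachol stimulus at about its EC50 of 1 µM final; on the % scale 0 is the no-effect control and ±100 the full control effect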
# How it was run: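 Read-out: CCF4 FRET ratio (460 nm/530 nm) after 1 h RT dye loading, used for %activity and AC50 from titration series. Cells: Jurkat NFAT-β-lactamase/M1 line, treated with compound plus 1 uM carbachol for 5 h, 37 °C.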
# [6] = Stat Signaling Pathway (AID 446); details: ME-180 SIE beta-lactamase reporter, IL-6 stimulated, 5 h; at 7.69 µM (top of the series) unless noted;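 further: ME-180 cervical cancer cells given 40 pM IL-6 alongside compound; SIE-controlled beta-lactamase reporter measured as 460/530 nm FRET emission ratio; on the % scale 0 is the no-effect control and ±100 the full control effect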
# How it was run: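 ME-180 SIE-bla cells; overnight plating; cpd + IL-6 40 pM, 5 h, 37 C; LiveBLAzer 2.5 h RT; 460/530 nm emission ratio. Normalized to 300 pM IL-6 and 125 nM JAK inhibitor controls.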
# [7] = biological target: Glucocorticoid receptor (Homo sapiens) (UniProt P04150); test: GR-GFP Redistribution (AID 450;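 active means compounds whose dose series gives a full or clear partial fitted curve of increased nuclear translocation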; further: potency means the concentration at half of the fitted maximal effect); details: U2OS GR-GFP nuclear translocation, laser cytometry, 2 h
# [8] = biological target: Glucocorticoid receptor (Homo sapiens) (UniProt P04150); test: GR-EFC Redistribution (AID 451; calls by dose curve; further: potency means the concentration at half of the fitted maximal effect); details: CHO-K1 GR-EFC translocation, beta-gal luminescence, 2 h
# How it was run: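 Translocation of GR-ED fusion to nuclear EA restores b-gal, read by luminescence after 1 h room-temperature detection. Engineered CHO-K1 biosensor cells, 1,000/well, exposed 2 h at 37 C to titrations up to 46 uM final.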
# [9] = biological target: Mitogen-activated protein kinase 10 (Mus musculus) (UniProt Q61831); test: JNK3 AlphaScreen Assay (AID 530); details: JNK3 lysate, c-Jun phosphorylation; series mostly up to 57.1 µM;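 further: kinase came from lysate of stimulated human HepG2 cells; signal reports phosphorylation of biotinylated GST-cJun 1-79 at Ser73 with 10 µM ATP; on the % scale 0 is the no-effect control and ±100 the full control effect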
# How it was run: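 Compound titrations were preincubated 15 minutes at room temperature with substrate, antibody and pre-activated JNK3-containing HepG2 lysate. Reactions were started with 10 uM ATP and stopped with EDTA-containing bead buffer for AlphaScreen detection.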
# [10] = biological target: 3',5'-cyclic-AMP phosphodiesterase 4B (Homo sapiens) (UniProt Q07343); test: qHTS Assay for Inhibitors of PDE-IV (AID 607; active means well fitted activation curve with a large enough effect in the main read-out, with a control signal flat, not every such curve was filed as active; further: % of control where 0% means no effect); details: HEK293 ACTOne CNG channel cells, membrane potential fluorescence; series mostly up to 22.9 µM
# How it was run: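 ACTOne HEK293 cells carry a modified cAMP-gated CNG channel and express endogenous PDE4; plated 1000 cells/well, compounds up to 22.9 uM final. Membrane-potential dye fluorescence (ex 535/em 590) was read; parental cells received 10 uM forskolin + 100 uM RO 20-1724.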
# [11] = biological target: Cytochrome P450 2D6 (Homo sapiens) (UniProt P10635); test: qHTS Assay for Inhibitors and Substrates of Cytochrome P450 2D6 (AID 891; active means well fitted curve in the direction sought with a large enough effect; an effect the other way counts as inactive or inconclusive;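 further: luciferin methyl ether substrate demethylated by CYP2D6 with NADPH regeneration; on the % scale 0 is the no-effect control and ±100 the full control effect; nearly all actives have a fitted effect of over 60% in size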); details: recombinant CYP2D6, luciferin-ME EGE luminescence; series mostly up to 11.4 µM
# How it was run: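 Human CYP2D6 (5 nM) with 30 uM Luciferin-ME EGE (at Km) in 100 mM KPO4, compound preincubated 10 min, then NADPH regeneration system for 60 min at room temperature. Luciferin read by luminescence; normalized to 1.43 uM quinidine.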
# [12] = biological target: Cytochrome P450 2C19 (Homo sapiens) (UniProt P33261); test: qHTS Assay for Inhibitors and Substrates of Cytochrome P450 2C19 (AID 899; active means well fitted curve in the direction sought with a large enough effect; an effect the other way counts as inactive or inconclusive; further: nearly all actives have a fitted effect of over 60% in size; further: potency means the concentration at half of the fitted maximal effect); details: recombinant CYP2C19, luciferin-H EGE luminescence; series mostly up to 11.4 µM
# How it was run: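 5nM enzyme + 10uM Luciferin-H EGE (=KM), 50mM KPO4; cpd pin-transferred, 10 min 37C; NADPH regen, 60 min 37C; stopped w/ luciferin detection reagent, 20 min; luminescence. Normalized to 57uM ketoconazole (AC100).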
# [13] = biological target: Cytochrome P450 2C9 (Homo sapiens) (UniProt P11712); test: qHTS Assay for Inhibitors and Substrates of Cytochrome P450 2C9 (AID 883; active means well fitted curve in the direction sought with a large enough effect; an effect the other way counts as inactive or inconclusive; further: nearly all actives have a fitted effect of over 60% in size; further: potency means the concentration at half of the fitted maximal effect); details: recombinant CYP2C9, luciferin-H luminescence, 60 min; series mostly up to 57.1 µM
# How it was run: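 Inhibition of CYP2C9 is scored as loss of luminescence, with 57uM sulphaphenazole defining 100% inhibition. Substrate Luciferin-H is used at 100uM, equal to its KM; enzyme at 10nM in 25mM KPO4, 60 min at 37C with NADPH regeneration.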
# [14] = biological target: Cytochrome P450 3A4 (Homo sapiens) (UniProt P08684); test: qHTS Assay for Activators of Cytochrome P450 3A4 (AID 885; active means well fitted curve in the direction sought with a large enough effect; an effect the other way counts as inactive or inconclusive; further: nearly all actives have a fitted effect of over 65% in size); details: recombinant CYP3A4, Luciferin-PPXE luminescence, 60 min; series mostly up to 57.1 µM
# How it was run: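 20nM CYP3A4 + 25uM Luciferin-PPXE (=KM), 200mM KPO4; cpd 10 min RT; NADPH regen, 60 min RT; stop w/ detection buffer, 20 min; luminescence. Normalized to 57 uM ketoconazole.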
# [15] = biological target: Cytochrome P450 3A4 (Homo sapiens) (UniProt P08684); test: qHTS Assay for Inhibitors and Substrates of Cytochrome P450 3A4 (AID 884; active means well fitted curve in the direction sought with a large enough effect; an effect the other way counts as inactive or inconclusive; further: potency means the concentration at half of the fitted maximal effect; nearly all actives have a fitted effect of over 50% in size); details: recombinant CYP3A4, Luciferin-PPXE luminescence; series mostly up to 57.1 µM
# How it was run: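 20 nM human CYP3A4 with 25 uM Luciferin-PPXE (at KM) in 200 mM KPO4, preincubated 10 min with compound; NADPH regeneration started a 60 min RT reaction. Luciferin detected by luminescence, normalized to 57 uM ketoconazole as full inhibition.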
# Sequence of Cytochrome P450 1A2 (Homo sapiens) (P05177 whole entry, looked up): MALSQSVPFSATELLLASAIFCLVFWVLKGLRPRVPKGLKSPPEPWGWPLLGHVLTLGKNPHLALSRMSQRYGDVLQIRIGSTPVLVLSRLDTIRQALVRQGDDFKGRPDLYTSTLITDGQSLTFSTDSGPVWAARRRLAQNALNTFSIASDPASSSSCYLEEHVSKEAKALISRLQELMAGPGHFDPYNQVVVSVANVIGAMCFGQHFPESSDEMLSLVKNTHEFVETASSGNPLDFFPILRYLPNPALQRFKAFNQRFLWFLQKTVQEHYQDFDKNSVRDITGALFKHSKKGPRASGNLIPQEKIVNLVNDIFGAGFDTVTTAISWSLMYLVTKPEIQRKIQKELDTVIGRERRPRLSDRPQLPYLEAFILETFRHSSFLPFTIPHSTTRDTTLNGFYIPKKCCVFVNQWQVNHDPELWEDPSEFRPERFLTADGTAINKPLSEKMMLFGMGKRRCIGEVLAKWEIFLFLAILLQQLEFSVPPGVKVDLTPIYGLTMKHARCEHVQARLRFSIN
# Sequence of 3',5'-cyclic-AMP phosphodiesterase 4B (Homo sapiens) (Q07343 whole entry, looked up): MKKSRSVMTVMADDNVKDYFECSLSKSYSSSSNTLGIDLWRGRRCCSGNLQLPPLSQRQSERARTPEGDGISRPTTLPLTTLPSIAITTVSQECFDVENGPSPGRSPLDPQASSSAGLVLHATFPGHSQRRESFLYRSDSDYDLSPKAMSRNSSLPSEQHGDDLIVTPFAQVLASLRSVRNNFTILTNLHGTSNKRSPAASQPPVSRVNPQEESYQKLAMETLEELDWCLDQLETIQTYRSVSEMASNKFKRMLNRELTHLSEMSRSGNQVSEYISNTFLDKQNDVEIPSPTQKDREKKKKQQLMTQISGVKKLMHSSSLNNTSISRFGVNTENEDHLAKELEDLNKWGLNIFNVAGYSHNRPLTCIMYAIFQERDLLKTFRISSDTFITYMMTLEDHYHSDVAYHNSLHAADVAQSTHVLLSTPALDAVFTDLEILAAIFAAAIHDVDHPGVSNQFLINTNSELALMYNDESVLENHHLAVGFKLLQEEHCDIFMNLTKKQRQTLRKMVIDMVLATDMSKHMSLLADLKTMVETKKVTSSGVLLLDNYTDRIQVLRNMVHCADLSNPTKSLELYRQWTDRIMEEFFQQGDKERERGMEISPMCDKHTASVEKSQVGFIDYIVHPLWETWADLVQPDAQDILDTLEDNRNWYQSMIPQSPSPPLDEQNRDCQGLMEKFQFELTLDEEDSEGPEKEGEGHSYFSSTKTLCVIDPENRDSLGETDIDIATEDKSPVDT
# Sequence of Cytochrome P450 2C19 (Homo sapiens) (P33261 whole entry, looked up): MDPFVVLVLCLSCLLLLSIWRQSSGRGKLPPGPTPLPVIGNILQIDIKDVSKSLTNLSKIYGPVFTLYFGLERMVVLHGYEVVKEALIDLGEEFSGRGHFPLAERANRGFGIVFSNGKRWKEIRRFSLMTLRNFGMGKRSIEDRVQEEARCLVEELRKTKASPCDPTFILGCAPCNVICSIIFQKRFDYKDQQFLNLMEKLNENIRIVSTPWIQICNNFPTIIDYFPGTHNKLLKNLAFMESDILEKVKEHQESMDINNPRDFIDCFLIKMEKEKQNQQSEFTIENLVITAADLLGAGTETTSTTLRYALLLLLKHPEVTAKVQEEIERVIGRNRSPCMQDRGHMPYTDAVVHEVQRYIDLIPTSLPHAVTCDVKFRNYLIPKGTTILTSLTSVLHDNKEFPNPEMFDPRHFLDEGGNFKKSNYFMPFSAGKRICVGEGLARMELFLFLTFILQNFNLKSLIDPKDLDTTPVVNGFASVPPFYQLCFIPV
# Sequence of Lysosomal acid glucosylceramidase (Homo sapiens) (P04062 whole entry, looked up): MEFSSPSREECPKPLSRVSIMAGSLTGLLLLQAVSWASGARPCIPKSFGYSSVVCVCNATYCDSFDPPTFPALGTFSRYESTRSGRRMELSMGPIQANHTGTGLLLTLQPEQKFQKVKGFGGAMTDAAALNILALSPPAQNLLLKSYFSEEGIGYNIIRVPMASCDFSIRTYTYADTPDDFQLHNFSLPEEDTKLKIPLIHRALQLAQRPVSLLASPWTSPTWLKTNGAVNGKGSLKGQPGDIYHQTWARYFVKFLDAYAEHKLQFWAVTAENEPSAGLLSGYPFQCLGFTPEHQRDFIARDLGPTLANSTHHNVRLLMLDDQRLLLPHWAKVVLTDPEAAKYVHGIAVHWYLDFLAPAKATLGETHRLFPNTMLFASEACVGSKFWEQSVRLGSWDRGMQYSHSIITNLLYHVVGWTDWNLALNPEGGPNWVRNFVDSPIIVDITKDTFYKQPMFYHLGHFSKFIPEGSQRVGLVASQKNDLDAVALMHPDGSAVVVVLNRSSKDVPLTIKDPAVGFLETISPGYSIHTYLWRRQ
# Sequence of Glucocorticoid receptor (Homo sapiens) (P04150 whole entry, looked up, the tested form may be a part): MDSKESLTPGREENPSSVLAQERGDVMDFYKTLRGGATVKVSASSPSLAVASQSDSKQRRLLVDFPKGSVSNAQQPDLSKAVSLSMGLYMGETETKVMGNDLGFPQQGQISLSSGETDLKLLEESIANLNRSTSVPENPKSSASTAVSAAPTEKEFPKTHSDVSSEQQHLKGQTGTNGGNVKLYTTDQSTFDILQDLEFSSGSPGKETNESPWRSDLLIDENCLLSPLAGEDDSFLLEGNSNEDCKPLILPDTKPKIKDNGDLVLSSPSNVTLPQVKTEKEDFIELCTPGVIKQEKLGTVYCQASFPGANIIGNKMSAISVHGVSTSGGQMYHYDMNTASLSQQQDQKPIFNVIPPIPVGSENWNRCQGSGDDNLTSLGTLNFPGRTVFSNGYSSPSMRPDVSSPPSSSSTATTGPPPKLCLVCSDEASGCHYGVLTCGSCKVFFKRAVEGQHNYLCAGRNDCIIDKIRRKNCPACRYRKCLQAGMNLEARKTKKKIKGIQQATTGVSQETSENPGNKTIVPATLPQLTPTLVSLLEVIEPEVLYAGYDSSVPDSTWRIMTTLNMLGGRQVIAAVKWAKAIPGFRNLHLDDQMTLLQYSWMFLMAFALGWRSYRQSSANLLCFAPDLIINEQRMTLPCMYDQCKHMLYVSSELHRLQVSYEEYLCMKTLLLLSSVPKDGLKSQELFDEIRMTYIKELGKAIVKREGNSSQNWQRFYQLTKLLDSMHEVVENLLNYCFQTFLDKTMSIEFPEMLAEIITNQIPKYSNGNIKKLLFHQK
# Sequence of Cytochrome P450 3A4 (Homo sapiens) (P08684 whole entry, looked up): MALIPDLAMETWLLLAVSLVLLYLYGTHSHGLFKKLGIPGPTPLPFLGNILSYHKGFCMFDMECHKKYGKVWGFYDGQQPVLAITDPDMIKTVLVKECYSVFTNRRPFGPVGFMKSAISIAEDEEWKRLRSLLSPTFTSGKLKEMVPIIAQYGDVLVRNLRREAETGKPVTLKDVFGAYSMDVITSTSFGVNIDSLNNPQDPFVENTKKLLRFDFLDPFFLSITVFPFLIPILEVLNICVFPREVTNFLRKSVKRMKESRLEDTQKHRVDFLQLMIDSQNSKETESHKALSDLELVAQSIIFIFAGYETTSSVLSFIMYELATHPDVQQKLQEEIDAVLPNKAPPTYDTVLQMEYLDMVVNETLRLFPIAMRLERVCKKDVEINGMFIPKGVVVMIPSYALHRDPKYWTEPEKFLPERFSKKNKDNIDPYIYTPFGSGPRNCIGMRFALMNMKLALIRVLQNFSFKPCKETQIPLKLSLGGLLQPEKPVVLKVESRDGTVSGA
# Sequence of Cytochrome P450 2D6 (Homo sapiens) (P10635 whole entry, looked up): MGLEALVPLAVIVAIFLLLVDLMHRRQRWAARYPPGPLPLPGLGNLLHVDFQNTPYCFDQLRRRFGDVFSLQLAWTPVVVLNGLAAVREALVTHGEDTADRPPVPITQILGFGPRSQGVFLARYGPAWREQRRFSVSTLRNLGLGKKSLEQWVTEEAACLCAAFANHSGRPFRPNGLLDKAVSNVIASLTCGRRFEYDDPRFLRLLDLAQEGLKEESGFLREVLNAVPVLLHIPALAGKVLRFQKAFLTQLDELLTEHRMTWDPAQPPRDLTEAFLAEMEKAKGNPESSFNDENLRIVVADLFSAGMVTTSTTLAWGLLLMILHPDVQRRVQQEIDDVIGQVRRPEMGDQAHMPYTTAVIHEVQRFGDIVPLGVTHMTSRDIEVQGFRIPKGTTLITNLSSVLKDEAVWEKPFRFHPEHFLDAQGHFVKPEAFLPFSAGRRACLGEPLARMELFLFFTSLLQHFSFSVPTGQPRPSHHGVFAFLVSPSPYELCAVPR
# Sequence of Cytochrome P450 2C9 (Homo sapiens) (P11712 whole entry, looked up): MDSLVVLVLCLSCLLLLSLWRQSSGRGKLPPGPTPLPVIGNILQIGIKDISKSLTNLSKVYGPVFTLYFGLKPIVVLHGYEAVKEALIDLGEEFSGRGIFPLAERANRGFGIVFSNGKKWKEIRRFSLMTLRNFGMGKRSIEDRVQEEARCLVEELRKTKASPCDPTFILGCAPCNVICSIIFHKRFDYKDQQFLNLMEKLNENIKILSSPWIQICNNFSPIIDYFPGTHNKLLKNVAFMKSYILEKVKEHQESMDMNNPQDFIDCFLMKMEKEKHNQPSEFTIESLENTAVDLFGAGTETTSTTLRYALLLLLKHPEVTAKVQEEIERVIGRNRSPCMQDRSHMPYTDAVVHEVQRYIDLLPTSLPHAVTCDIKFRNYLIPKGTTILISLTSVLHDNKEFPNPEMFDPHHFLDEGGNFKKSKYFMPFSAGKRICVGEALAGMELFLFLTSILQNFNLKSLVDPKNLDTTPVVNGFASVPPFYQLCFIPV
Structure (SMILES),Potency [1] [µM],Potency [2] [µM],"activity change, negative = inhibition [3] [%]",Potency [4],"activity change, negative = inhibition [5] [%]","activity, negative = inhibition [6] [%]",Potency [7] [µM],Potency [8] [µM],"activity change, negative = inhibition [9]",outcome [10],"activity change, negative = inhibition [4]",Potency [11],Potency [12],Potency [13],"activity change, positive = activation [14]","activity change, negative = inhibition [13]",Potency [15]
COc1ccc(C(=O)N2CCC3(CC2)CN(C(=O)NC(C)C)C3)cc1,> 20,,,,,,,,,,,,,,,,
O[C@H](CN1CC1)[C@@H](O)CN1CC1,,> 11.4,10.5,inactive,-21.2,2.88,> 46,> 9.22,2.9% [at 11.4 µM],inactive,,,,,,,
N=C(N)n1cc(/C=N\N=C(N)N)cn1,,> 11.4,8.06,,8.05,9.59,> 46,> 9.22,6.38% [at 11.4 µM],inactive,7.8% [at 2.29 µM],inactive,,,,,
Cc1ncc([N+](=O)[O-])n1CCN=[N+]=[N-],,> 11.4,3.02,inactive,5.75,-11.7,> 46,> 9.22,,inactive,,,,,,,
NCCc1ccc(S(=O)(=O)O)cc1[N+](=O)[O-],,> 11.4,-10.6,inactive,-27.3,1.75,> 46,> 9.22,10.9% [at 11.4 µM],inactive,,,,,,,
O=[As](O)(O)c1ccc2nc3cc([As](=O)(O)O)ccc3nc2c1,,> 11.4,0.372,inactive,20.7,-4.42,> 46,> 9.22,-2.18% [at 11.4 µM],inactive,,,inactive,,,,
C[C@@H](O)CN(CCN(C[C@@H](C)O)C[C@@H](C)O)C[C@@H](C)O.O=[N+]([O-])O.[Cu],,> 11.4,-0.101,5.01 µM (active),-2.32,2.41,> 46,> 9.22,-3.67% [at 11.4 µM],inactive,,,0.398 µM (active),0.794 µM (active),-36.8% [at 11.4 µM],,
CN(C)CCCc1c[nH]c2ccccc12,,> 11.4,-7.94,inactive,-13,1.91,> 46,> 9.22,3.98% [at 11.4 µM],inactive,,,,,,,
Cc1ccc(C2(c3ccc(C)c(O)c3C)CCN(C)CC2)c(C)c1O,,> 11.4,2.94,5.01 µM (active),3.1,3.48,> 46,> 9.22,1.97% [at 11.4 µM],inactive,,,,,,,
C[C@@]12CC[C@H](O[C@@H]3O[C@H](CO)[C@@H](O)[C@H](O)[C@@H]3O)C[C@@H]1CC[C@H]1[C@H]2CC[C@@]2(C)[C@@H](C3=CCOC3=O)CC[C@]12O,,> 11.4,-9.15,inactive,2.85,12.3,> 46,> 9.22,8.37% [at 11.4 µM],inactive,,,,,,,
Cc1ccc(OP(=O)(Oc2ccc(C)cc2)N2C=Cc3ccccc3[C@H]2C#N)cc1,,> 11.4,0.753,3.98 µM (active),-17.9,-13.5,> 46,> 9.22,7.39% [at 11.4 µM],inactive,,,2.51 µM (active),,-91.2% [at 11.4 µM],45.9% [at 11.4 µM],2.51 µM (active)
CC(C)c1ccc(C(O)(C(=O)O)c2ccc(C(C)C)cc2)cc1,,> 11.4,2.63,inactive,-9.63,4.5,> 46,> 9.22,5.33% [at 11.4 µM],inactive,,inactive,,,,,
NC(=O)c1ccc(C(=O)Nc2ccc([As](=O)(O)O)cc2)cc1,,> 11.4,-1.92,,26.9,5.04,> 46,> 9.22,1.99% [at 11.4 µM],inactive,-13.8% [at 2.29 µM],,,,,,
C[C@H](Br)C(=O)N[C@H](CO)C(=O)O,,> 11.4,-6.82,inactive,5.22,-2.06,> 46,> 9.22,0.572% [at 11.4 µM],inactive,,,,,,,

# Source: PubChem BioAssay (NCATS)
